# From PubChem BioAssay
# An excerpt weighted towards active compounds, which were near 7.5% of everything screened.
# NPC1 promoter act = activates the NPC1 promoter; Potency, µM (series often up to 9.22 µM), for inactives: at the highest dose activation, actives largely listed as activators; hit rate 2.4% among 320,000; Huh7 NPC1 promoter luciferase reporter, 24 h; note: % of control where 0% means no effect; nearly all actives have a fitted effect of over 60% in size
#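 Compounds in DMSO were transferred onto Huh7 NPC1-luciferase reporter cells pre-incubated 2 h; after 24 h at 37 °C, Amplite reagent was dispensed and luminescence recorded 10 min later.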
# FLuc counter = counter-screen for miR-21 project: firefly luciferase inhibitors or activators; Potency, µM (top dose mostly 57.5 µM), without a hit: top-dose activity change, negative = inhibition, usual class: inhibitors; hit rate 6.9% among 360,000; purified FLuc, Km substrates, luminescence inhibition;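 note: plate controls were vehicle for no effect and reference inhibitor for full effect; nearly all actives have a fitted effect of over 55% in size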
# Target sequence (P08659 whole entry, looked up): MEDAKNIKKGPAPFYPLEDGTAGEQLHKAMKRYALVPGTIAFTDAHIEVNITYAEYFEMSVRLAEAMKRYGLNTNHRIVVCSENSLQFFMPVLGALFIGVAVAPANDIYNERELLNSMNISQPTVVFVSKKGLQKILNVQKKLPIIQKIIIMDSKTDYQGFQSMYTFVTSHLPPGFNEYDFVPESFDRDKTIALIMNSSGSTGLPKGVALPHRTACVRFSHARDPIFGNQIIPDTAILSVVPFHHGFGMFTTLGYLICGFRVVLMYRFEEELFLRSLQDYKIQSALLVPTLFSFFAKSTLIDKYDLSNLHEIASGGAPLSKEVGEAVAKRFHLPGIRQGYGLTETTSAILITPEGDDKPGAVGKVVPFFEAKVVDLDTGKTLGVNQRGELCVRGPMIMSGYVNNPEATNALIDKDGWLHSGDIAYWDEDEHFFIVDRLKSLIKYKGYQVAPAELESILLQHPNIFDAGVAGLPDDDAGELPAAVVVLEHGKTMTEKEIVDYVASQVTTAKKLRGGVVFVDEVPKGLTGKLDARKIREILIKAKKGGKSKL
#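 Purified P. pyralis luciferase, 10 nM final, with Km-level 10 uM D-luciferin and 10 uM ATP in 50 mM Tris acetate pH 7.5, 10 mM Mg acetate, 0.01% Tween-20, 0.05% BSA; 6-point qHTS titration about 60 µM downward; luminescence read.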
# Rab9 prom act = activators of Rab9 promoter | AID 485297 | hit rate 2.8% among 320,000 | Potency, µM (top dose mostly 9.22 µM), without a hit: at the top dose activation, negative = inhibition, most hits filed as activators | Huh7 Rab9 promoter-luciferase reporter, luminescence, 24 h; note: % of control where 0% means no effect; nearly all actives have a fitted effect of over 60% in size
#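 Cell-based reporter: Huh7 stable for Rab9 promoter-driven luciferase, plated in reduced-serum medium with 10% FBS at 1500 cells/well, compound-treated 24 h at 37 °C, luminescence read after 10 min reagent.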
# ELG1 genotox = genotoxicity induction in ELG1-luciferase HEK293T cells | HEK293T ELG1-luciferase reporter, luminescence, 16 h | Potency, µM (titrated, usually from 46 µM), without a hit: at the top dose activity change, positive = activation, most hits filed as activators | hit rate 1.3% among 330,000; note: % of control where 0% means no effect; nearly all actives have a fitted effect of over 60% in size
#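 Reporter readout depends on ELG1 protein level, which increases with genetic stress. After 16 hr compound exposure at 37 °C, luciferase activity was quantified using ONE-Glo.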
# SMN2 splice up = SMN2 splice variant enhancement. HEK293 SMN2-luciferase splicing reporter, luminescence, 30-36 h. Potency, µM (series often up to 46.1 µM), for the others: top-dose activity change, positive = activation, most hits filed as activators. hit rate 2.8% among 210,000. AID 1458; note: % of control where 0% means no effect; nearly all actives have a fitted effect of over 55% in size
#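 HEK293 cells carry an SMN2 […]–luciferase reporter in which exon 7 inclusion puts luciferase in frame. Cells were plated 10-12 h before compound addition, then incubated 30-36 h at 37C. ONE-Glo luminescence was read; sodium butyrate at 4.5 mM final served as control.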
# * = called active by the depositor; ? = inconclusive; . = no result shown; [ ] = dose if it differs, or a comment. Calls come from the whole dose curve; as a rule, active = well fitted curve in the direction sought with a large enough effect; inconclusive = small, poorly fitted or top-dose-only effect, or another doubt; inactive = no such curve, though single readings can be large; an effect the other way counts as inactive or inconclusive. Potency is the fitted concentration of half-maximal effect.
SMILES,NPC1 promoter act,FLuc counter,Rab9 prom act,ELG1 genotox,SMN2 splice up
COCCC(=O)N1CCC(Oc2ccc(C(=O)N3CCCC(CCCO)C3)cc2)CC1 (configuration not stated),3%,1%,-6%,-10%,.
Cc1nn(C)c(C)c1S(=O)(=O)N(CC(=O)NCCCN1CC(C)CC(C)C1)c1ccc(C(C)C)cc1 (configuration not stated),1%,8%,-7%,1%,.
O=C(CSc1nnnn1-c1ccccc1)c1ccco1,?,17µM*,?,?,10%
Cc1cc(-c2nnc(-c3cc4ccccc4oc3=O)o2)c(C)n1-c1ccccc1,24%,6.7µM*,21%,?,-6%
Cc1ccc(C(=O)O/N=C2\CCS(=O)(=O)c3sccc32)cc1,1%,0.48µM*,4%,-2%,7%
Cc1cccc(OCc2nnc(-c3ccc(F)cc3)o2)c1,7%,17µM*,15%,10%,.
Cc1ccccc1Cn1cc(NC(=O)c2cc(C3CC3)on2)cn1,?,19µM*,?,-11%,.
O=C(Nc1nccs1)c1ccc(-c2ccccc2[N+](=O)[O-])o1,2.8µM*,4.3µM*,2µM*,?,.
COc1ccccc1/C=N/NC(=O)c1cc2c(OC)c(OC)ccc2[nH]1,-9%,13µM*,-2%,1%,.
Cc1ccnc(NC(=O)C2CC(=O)N(c3ccc4c(c3)OCCO4)C2)c1 (configuration not stated),8%,4.8µM*,20%,0.52µM*,.
COc1ccc(-c2noc(-c3ccc4c(c3)OCO4)n2)cc1,0.79µM*,0.95µM*,1.1µM*,?,8.9µM*
COc1cccc(N2CCN(S(=O)(=O)c3ccc4c(c3)N(C(C)=O)CCO4)CC2)c1,-1%,-1%,0%,-4%,.
CCN(CC)CCn1c(-c2ccccc2)nc2c(NCc3ccccc3)nc(C)nc21,.,.,.,.,-17%
O=C(NCc1cccc(F)c1)c1ccc(CS(=O)c2ccccc2Cl)o1 (configuration not stated),.,0%,.,.,.
Clc1cccc(-c2ccc(C=Nc3ccc(N4CCOCC4)cc3)o2)c1,3%,11µM*,-11%,3%,-28%
COc1ccccc1CNC(=O)COC(=O)c1cccnc1SCC(=O)NCc1ccccc1OC,16%,?,?,-7%,1%
COc1ccccc1CN1CCC(n2nccc2NC(=O)CCOc2ccccc2)CC1,-4%,5%,-4%,-6%,.
COc1cc(OC)c(C2CC(=O)N3CN(c4ccc(C)cc4)CSC3=C2C#N)cc1OC (configuration not stated),?,15µM*,25%,3%,7%
Cc1ccc(N2CC(C(=O)OCc3nc(N)nc(Nc4ccccc4C)n3)CC2=O)cc1 (configuration not stated),-1%,2%,-2%,2%,.
O=C(c1cn(-c2ccccc2)nc1-c1ccc(F)cc1)N1CCOCC1,3%,?,6%,2%,-2%
COc1ccc(N(C)S(=O)(=O)c2cccc(C(=O)OCC(=O)c3c(N)n(C)c(=O)n(C)c3=O)c2)cc1,.,.,.,-10%,.
O=[N+]([O-])c1ccccc1/C=C/c1ccc2ccccc2n1,3.5µM*,2.1µM*,4µM*,?,.
O=C(Cc1nc2ccccc2[nH]1)N/N=C/c1ccccc1,5%,15µM*,8%,1%,.
COc1ccccc1NC(=O)c1cnc(SCC(=O)N2CCCc3ccccc32)n(C)c1=O,.,1.7µM*,.,.,.
O=C(c1cnccn1)N1CCC2(CCCN(c3ccc(-c4ccccc4)cc3)C2)CC1,.,.,.,.,4µM*
SMILES,NPC1 promoter act,FLuc counter,Rab9 prom act,ELG1 genotox,SMN2 splice up
Cc1ccc(C(=O)Nc2ccc(-c3nc4ccccc4o3)cc2)cc1Cl,.,0%,.,.,2%
CCOc1ccc2nc(N3CCCC(C(=O)N4CCN(CC)CC4)C3)sc2c1 (configuration not stated),?,21µM*,?,13%,?
Cc1ccc(NC(=O)Cn2c(=O)n(CCCCC(=O)NCCc3ccc(Cl)cc3)c(=O)c3ccccc32)cc1,.,1%,.,.,-4%
Cc1cccc(C2NC(=O)c3c(sc(C)c3C)N2)c1O (configuration not stated),16%,?,0%,-1%,-2%
COc1c2c(cc3c1C(NC(N)=O)[N+](C)(C)CC3)OCO2 (configuration not stated),.,.,.,.,-4%
O=C(Cc1cccs1)Nc1cc(SCCO)cc([N+](=O)[O-])c1,-4%,-11%,-8%,-2%,5%
Cc1ccc(NC(=O)C(Cc2ccccc2)N2Cc3ccccc3C2=O)cc1Cl (configuration not stated),.,0%,.,.,.
CCOc1ccccc1NC(=O)C1CCN(S(=O)(=O)c2ccc3c(c2)CCCN3C(C)=O)CC1,.,1%,.,.,.
CCC(C(=O)NCc1ccccc1)n1nc(C)c2sc3ccccc3c2c1=O (configuration not stated),.,2%,.,.,.
O=C(CNC(=S)NC(=O)C1CCCCC1)c1ccccc1,30%,12µM*,?,?,?
O=C(Cc1c(Cl)cccc1Cl)N1CCN(S(=O)(=O)c2cccs2)CC1,-2%,3%,0%,0%,.
CCc1nnc(NC(=O)c2sc3nc4c(cc3c2N)CCCCC4)s1,2.2µM*,1.7µM*,1.6µM*,?,8.9µM*
O=C(Nc1cccc(C(F)(F)F)c1)c1cc(-c2ccco2)on1,1%,?,3%,7%,.
Cc1ccc(/C=C/C(=O)N2CCc3ccccc3C2)cc1,24%,11µM*,24%,?,1%
COc1cccc(OC)c1C(=O)Nc1cccc(-c2ccc(N3CCOCC3)nn2)c1,?,1.5µM*,1.8µM*,0%,.
O=C(Cc1c(O)c2ccccc2[nH]c1=O)NC1CCCCCC1,-1%,-6%,8%,6%,-10%
O=c1c2sccc2nc(SCc2cc(=O)n3ccccc3n2)n1Cc1ccccn1,?,-3%,4µM*,?,13µM*
O=C(CSc1nnc(-c2ccc(O)cc2)o1)Nc1ccc2c(c1)OCCO2,3.2µM*,?,4µM*,15%,16µM*
CSc1ccccc1N=Cc1nc(-c2ccccc2)oc1O,1%,9.5µM*,-4%,?,28%
CCc1ccc2oc(-c3cccc(NC(=O)c4cc5ccccc5o4)c3)nc2c1,.,2.4µM*,.,.,?
O=C(COC(=O)c1ccccc1N1C(=O)C2C3CCC(C3)C2C1=O)c1ccccc1 (configuration not stated),-2%,-12%,-9%,1%,-5%
O=C(Nc1cccnc1)Nc1ccc(F)c(Cl)c1,12%,24µM*,12%,-8%,.
Cc1cc(C)nc(CCNC(=O)C2CCC(=O)N(Cc3ccccc3F)C2)n1 (configuration not stated),-1%,-7%,-5%,4%,.
O=C(NC(=S)Nc1ccc(N2CCCCC2)cc1)c1ccco1,1µM*,3.4µM*,1.1µM*,?,.
CCc1c(C)sc(NC(=O)c2cc(-c3cccc(Cl)c3)on2)c1C#N,.,-20%,.,.,6%
SMILES,NPC1 promoter act,FLuc counter,Rab9 prom act,ELG1 genotox,SMN2 splice up
CCN(CC)C(=O)C1CCCN(c2ccccc2[N+](=O)[O-])C1 (configuration not stated),1%,1%,-2%,-1%,.
O=C(Nc1ccccc1C(=O)Nc1ccc(F)cc1)c1ccco1,-3%,?,-5%,-1%,.
CS(=O)(=O)N(CC(=O)Nc1cccc(Cl)c1Cl)c1ccccc1,-1%,-1%,-4%,3%,-2%
Cc1ccc2[nH]c(=O)c(CN(C)C(=O)c3cccs3)cc2c1,9%,-7%,-1%,7%,-9%
Cc1cccc(NC(=O)Cc2ccc(-c3ccccc3)cc2)n1,-2%,?,3%,-5%,.
Cc1ccc(C(=O)Nc2cccc(-c3nc4ccccc4o3)c2)c(Cl)c1,.,?,.,.,-2%
Cc1c(NC(=O)CN2C(=O)NC3(CCCCC3)C2=O)c(=O)n(-c2ccccc2)n1C,-5%,0%,-4%,13%,-7%
